From PubChem BioAssay (NCATS)
Inconclusive results are not listed. The source made the active and inactive calls. The call rests on the fitted dose curve; in most records, active means well fitted curve in the direction sought with a large enough effect; inconclusive means small, poorly fitted or top-dose-only effect, or another doubt; inactive means no such curve, though single readings can be large; an effect the other way counts as inactive or inconclusive.

How the values were obtained:
[1] = qHTS of pediatric cancer cell lines to identify multiple opportunities for drug repurposing: Primary screen for TC32 cells (AID 1347089); further: nearly all actives have a fitted effect of over 60% in size
Method in brief: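 Luminescent ATP read-out (CellTiter-Glo) of metabolically active TC32 cells after 48 h exposure. Concentration-response curves came from 11-point (MIPE, 0.78 nM–46 µM) or 8-point (NPC, 0.59 nM–46 µM) primary titrations; follow-up used 11 points.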

[2] = qHTS of pediatric cancer cell lines to identify multiple opportunities for drug repurposing: Primary screen for SJ-GBM2 cells (AID 1347091)
Method in brief: (§1)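 Viability measured as metabolically active cells via CellTiter-Glo luminescence following 48 hours of compound exposure, 11-point dilutions in confirmatory testing. 500-1,000 cells/well plated 5 hours before dosing; controls were DMSO and 2.3 µM bortezomib.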

[3] = qHTS of pediatric cancer cell lines to identify multiple opportunities for drug repurposing: Primary screen for A673 cells (AID 1347092); further: nearly all actives have a fitted effect of over 45% in size
Method in brief: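 Cell viability of A673 measured by CellTiter-Glo ATP luminescence after 48 hours compound exposure. Dilution series spanned 0.78 nM to 46 µM (MIPE, 11-point) or 0.59 nM to 46 µM (NPC, 8-point); bortezomib 2.3 uM positive control.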

[4] = qHTS of pediatric cancer cell lines to identify multiple opportunities for drug repurposing: Primary screen for SK-N-MC cells (AID 1347093)
Method in brief: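 Metabolically active cells were quantified by ATP-dependent luminescence (CellTiter-Glo, 15 min at room temperature) following 48 h treatment. Cells had been plated at 500-1,000 per well and settled for 5 h beforehand.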

[5] = qHTS of pediatric cancer cell lines to identify multiple opportunities for drug repurposing: Primary screen for BT-37 cells (AID 1347094)
Method in brief: (§2)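 Cells seeded at 500-1,000 cells/well in growth media, rested 5 hours at 37 degrees C, 5% CO2, then dosed; MIPE compounds at 11-point (from 0.78 nM) and NPC at 8-point (from 0.59 nM) final concentrations. Viability by CellTiter-Glo luminescence after 48 hours.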

[6] = qHTS of pediatric cancer cell lines to identify multiple opportunities for drug repurposing: Primary screen for NB-EBc1 cells (AID 1347095)
Method in brief: as §2

[7] = qHTS of pediatric cancer cell lines to identify multiple opportunities for drug repurposing: Primary screen for U-2 OS cells (AID 1347096); further: nearly all actives have a fitted effect of over 50% in size
Method in brief: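 Viability after 48 h compound treatment at 37C, 500-1,000 cells/well, read as ATP luminescence with CellTiter-Glo. Primary screens used 11-point (MIPE, 0.78 nM-46 µM) or 8-point (NPC, 0.59 nM-46 µM) final concentrations; follow-up screens used 11-point dilutions.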

[8] = qHTS of pediatric cancer cell lines to identify multiple opportunities for drug repurposing: Primary screen for Saos-2 cells (AID 1347097); further: nearly all actives have a fitted effect of over 40% in size
Method in brief: as §2

[9] = qHTS of pediatric cancer cell lines to identify multiple opportunities for drug repurposing: Primary screen for DAOY cells (AID 1347090); further: nearly all actives have a fitted effect of over 55% in size
Method in brief: as §1

[10] = qHTS of pediatric cancer cell lines to identify multiple opportunities for drug repurposing: Primary screen for SK-N-SH cells (AID 1347098); further: nearly all actives have a fitted effect of over 65% in size
Method in brief: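 Cells (500-1,000/well) rested 5 h, then received compounds for 48 h; metabolically active cells were measured by CellTiter-Glo luminescence. Final concentrations spanned up to 46 µM (MIPE, 11-point) or 0.59 nM-46 µM (NPC, 8-point) in primary screens, 11-point in follow-ups.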

Measured: Potency
Potency means the concentration at half of the fitted maximal effect.

C#C[C@]1(O)CC[C@H]2[C@H]3CCc4cc(OC)ccc4[C@H]3CC[C@@]21C
inactive: [1] | [2] | [5] | [6] | [7] | [8]
active: [3] 18.7 µM | [4] 20.9 µM

CN(C)CCN(Cc1ccc(Cl)cc1)c1ccccn1
inactive: [1] | [2] | [5] | [7] | [8]
active: [3] 18.7 µM | [4] 10.5 µM

CCCCN(CCCC)CC(O)c1cc(Cl)cc2c1-c1ccc(Cl)cc1C2=Cc1ccc(Cl)cc1 (stereo not given)
inactive: [1] | [9] | [5] | [6] | [7] | [8] | [10]

NC(N)=Nc1nc(CSCCC(N)=NS(N)(=O)=O)cs1
inactive: [1] | [2] | [5] | [7] | [8]
active: [3] 11.8 µM | [4] 10.5 µM | [10] 19.2 µM

CN(CC=CC#CC(C)(C)C)Cc1cccc2ccccc12
inactive: [1] | [9] | [5] | [7] | [8] | [10]

CCC(=O)OCC(=O)[C@@]1(OC(=O)CC)[C@@H](C)C[C@@H]2[C@H]3CCC4=CC(=O)C=C[C@]4(C)[C@@]3(F)[C@@H](O)C[C@@]21C
active: [9] 1.18 µM | [4] 0.0372 µM | [8] 0.187 µM
inactive: [1] | [7]

COc1ccc(-c2cc(=O)c3c(O)cc(O[C@@H]4O[C@H](CO[C@@H]5O[C@@H](C)[C@H](O)[C@@H](O)[C@@H]5O)[C@@H](O)[C@H](O)[C@@H]4O)cc3o2)cc1O
active: [3] 14.8 µM | [4] 7.43 µM | [10] 27.1 µM
inactive: [1] | [2] | [5] | [7] | [8]

CNC(=O)c1cc(Oc2ccc(NC(=O)Nc3ccc(Cl)c(C(F)(F)F)c3)c(F)c2)ccn1
inactive: [1]
active: [2] 8.33 µM | [3] 18.7 µM | [4] 2.96 µM | [5] 21.7 µM | [6] 5.26 µM | [7] 23.5 µM | [8] 16.6 µM

CCCCOCCOc1nc(-c2ccc(C(=O)O)c(F)c2)sc1C
active: [10] 6.81 µM
inactive: [1] | [2] | [3] | [5] | [7] | [8]

Cc1nc2c([nH]1)CCN(C(=O)c1ccc(NC(=O)c3ccccc3-c3ccccc3)cc1)c1ccccc1-2
inactive: [1] | [2] | [3] | [5] | [6] | [7] | [8] | [10]

CSc1cccc(Nc2ncc3cc(-c4c(Cl)cccc4Cl)c(=O)n(C)c3n2)c1
inactive: [1] | [10]
active: [2] 0.418 µM | [4] 0.0935 µM | [6] 0.372 µM | [8] 0.118 µM

CCCCCCOC(=O)N=C(N)c1ccc(NCc2nc3cc(C(=O)N(CCC(=O)OCC)c4ccccn4)ccc3n2C)cc1
active: [2] 18.7 µM | [3] 14.8 µM | [4] 29.6 µM
inactive: [1] | [7] | [10]

CC(C)(C)c1[nH]cnc1C=c1[nH]c(=O)c(=Cc2ccccc2)[nH]c1=O
active: [1] 0.0068 µM | [2] 0.001 µM | [4] 0.001 µM | [6] 0.001 µM | [7] 42.9 µM | [8] 0.136 µM

CN1c2ccccc2C(=O)N2CCc3c([nH]c4ccccc34)C21 (stereo not given)
active: [4] 10.5 µM
inactive: [1] | [2] | [5] | [6] | [7]

CC(C)CN(C[C@H](O)[C@H](Cc1ccccc1)NC(=O)O[C@H]1CCOC1)S(=O)(=O)c1ccc(N)cc1
active: [3] 11.8 µM
inactive: [1] | [2] | [6] | [7]

FC(F)(F)c1ccc(C=Cc2nc(COc3ccc(CCCCn4ccnn4)cc3)co2)cc1
active: [1] 6.58 µM | [2] 0.0037 µM | [4] 0.0093 µM | [5] 0.0109 µM | [8] 0.0332 µM
inactive: [7]

CC(=O)Nc1cccc(-n2c(=O)n(C3CC3)c(=O)c3c(Nc4ccc(I)cc4F)n(C)c(=O)c(C)c32)c1
active: [4] 7.43 µM | [10] 3.41 µM
inactive: [1] | [2] | [5]

O=C(Nc1ccc(OC(F)(F)F)cc1)c1sccc1NCc1ccnc2ccccc12
inactive: [1] | [2] | [6] | [7] | [10]
active: [4] 26.4 µM | [8] 18.7 µM

C[C@@H]1C[C@H]2[C@@H]3CCC4=CC(=O)C=C[C@]4(C)[C@@]3(F)[C@@H](O)C[C@]2(C)[C@@]1(O)C(=O)CO
inactive: [1] | [2] | [5] | [6] | [7] | [8]
active: [4] 0.001 µM

COc1cc(Cl)cn2c(-c3cccc(NC4CNC4)n3)cnc12
inactive: [1]
active: [2] 5.26 µM | [4] 2.96 µM | [6] 2.96 µM
